The list is not random: actives were taken first. Their share in the collection is about 2.4%.
D2 ag-1 – agonists of human D2 dopamine receptor (beta-arrestin); activation, % (concentration not given with the values); actives 0.084% (n = 360,000); P14416; DiscoveRx PathHunter D2 beta-arrestin, luminescence, 90 min; 100% = 57 uM dopamine signal; in the data active = activation above about 40%; inconclusive = between about 15% and that limit
Target sequence (P14416 whole entry, looked up): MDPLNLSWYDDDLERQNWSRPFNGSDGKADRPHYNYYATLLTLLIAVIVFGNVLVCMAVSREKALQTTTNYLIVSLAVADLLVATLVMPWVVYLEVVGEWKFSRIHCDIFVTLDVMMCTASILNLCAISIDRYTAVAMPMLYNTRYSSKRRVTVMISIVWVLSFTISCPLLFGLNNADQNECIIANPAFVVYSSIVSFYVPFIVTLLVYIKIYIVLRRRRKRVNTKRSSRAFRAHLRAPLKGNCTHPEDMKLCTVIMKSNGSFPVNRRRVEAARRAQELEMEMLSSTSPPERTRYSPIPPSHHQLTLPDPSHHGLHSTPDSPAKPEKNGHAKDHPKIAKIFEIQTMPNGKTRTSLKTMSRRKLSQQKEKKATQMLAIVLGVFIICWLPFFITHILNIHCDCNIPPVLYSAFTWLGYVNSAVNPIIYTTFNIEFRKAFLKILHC
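DiscoveRx PathHunter D2 beta-arrestin cells (2,100/well) attached overnight, then compound-stimulated 90 min at 37 C in HBSS/10 mM HEPES/0.1% Tween-20 buffer; beta-galactosidase complementation read by luminescence after 1 h at ambient temperature. Dopamine 57 uM final (EC100) as control.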
D2 ag-2 – D2 dopamine receptor (human) agonism. P14416. HEK293 T-REx D2 cells, calcium flux agonist mode. activation, % at 2 µM. actives 0.53% (n = 340,000);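 active = activation over 3 SD above normal in the single-dose calcium agonist read, cut at about 30% in these data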
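Agonism scored from kinetic calcium signal (1 read/sec, 180 s) following compound pin transfer, after a 10 s baseline. Cells: HEK293 Trex line expressing inducible D2 receptor coupled to calcium, dye-loaded after overnight culture at 30 C.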
D2 antag – antagonists of human D2 dopamine receptor. HEK293 TREx D2 cells, calcium flux, dopamine EC80. P14416. inhibition, % at 10 µM. AID 485344. actives 2% (n = 340,000); in the data active = inhibition above about 30%; inactive = below that, where a call was filed
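In this primary screen, negative modulation is detected by tracking calcium flux after an EC80 dopamine challenge in inducible HEK293 T-REx D2 cells preexposed to test compound for 180 s.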
D2 PAM-1 – D2 dopamine receptor (human) potentiation. HEK293 T-REx D2, calcium flux, EC20 dopamine potentiation. potentiation, % at 10 µM. actives 0.34% (n = 340,000). AID 485347;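 active = potentiation over 3 SD above the plate norm, cut at about 30% in these data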
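Primary screen. Calcium kinetics in induced HEK293 T-REx D2 cells: compound pre-addition 180 s, EC20 dopamine, 180 s more.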
B2AR arrestin – recruits beta-arrestin to the human beta2-adrenergic receptor; P07550; beta-arrestin recruitment to beta2AR, cell-based reporter; Potency, µM (top dose mostly 46.1 µM), usual class: activators; actives 0.02% (n = 330,000); AID 492947; active = well fitted activation curve with a large enough effect; inconclusive = small, poorly fitted or top-dose-only effect; also: nearly all actives have a fitted effect of over 65% in size
D2 PAM-2 – human D2 receptor positive allosteric modulation; potentiation, % (no concentration beside the values); DiscoveRx D2 beta-arrestin cells, luminescence, 90 min; 100% = 57 uM dopamine signal; actives 0.23% (n = 360,000); AID 624464; in the data active = potentiation above about 50%; inconclusive = mostly about 30% to 49%
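D2 cells co-treated with compound plus 50 nM dopamine (EC20) for 90 min at 37 deg C to detect potentiation. Beta-arrestin recruitment was read as enzyme-fragment luminescence after 1 h at ambient temperature. Full response was set by 57 uM dopamine.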
Numbers stand for hits; . = inactive; ? = inconclusive; / = no result given.

SMILES	D2 ag-1	D2 ag-2	D2 antag	D2 PAM-1	B2AR arrestin	D2 PAM-2
Cc1c(Cl)cn2c(=O)cc(CN3CCN(c4ccc(F)cc4)CC3)nc2c1Cl	/	31.6	.	.	.	/
COc1ccc(NC(=O)c2ccc(-n3cccn3)c([N+](=O)[O-])c2)cc1	.	.	44.6	.	.	.
O=C(Nc1cc(Cl)cc(Cl)c1)C(c1ccccc1)N1CCCCC1 (stereo not drawn)	.	.	.	.	.	.
O=C(CSc1ncc(-c2ccccc2)n1C1CCCC1)N1CCc2ccccc21	.	.	31	.	.	.
CN(C)CCn1cnc2c(c1=N)C(c1ccccc1)c1ccc3ccccc3c1O2 (stereo not drawn)	.	.	62	.	.	.
COc1ccc(/C=N/NC(=O)COc2ccccc2-c2ccccc2)cc1	.	.	39	.	.	.
COCC(=O)N1CCN(c2cccc(C(F)(F)F)c2)CC1	.	.	43.9	.	.	.
N/C(Cc1ccc(Cl)c(Cl)c1)=N\OC(=O)c1cccs1	.	.	.	.	.	81
CCOC(=O)C1CCN(Cc2ccc(F)c(F)c2)CC1	.	.	.	.	.	.
Cc1oc2c(c1C(=O)c1ccc(Cl)cc1)C(=O)C(=O)c1ccccc1-2	.	.	.	.	.	109
CCSc1nnc2c(n1)OC1(CCCC1)Nc1ccccc1-2	.	.	38.7	.	.	.
CCC(=O)Nc1cc(C(=O)NCC2CCCN2CC)c(OC)cc1N(C)C (stereo not drawn)	.	.	73	.	.	.
Cc1[nH]c(C)c(S(=O)(=O)Nc2ccccc2)c1C(=O)N1CCCC1	.	.	.	.	.	.
CN(C)S(=O)(=O)c1ccc(C(=O)OCC(=O)NCc2ccccc2)cc1	.	.	.	.	.	.
O=C(NCCCN1CCC(Cc2ccccc2)CC1)c1ccc2nc(N3CCOCC3)sc2c1	.	.	48.0	.	.	.
CN(C(=O)c1cccnc1)c1nnc(-c2ccccn2)s1	.	.	.	.	.	.
CC(=O)Nc1ccc(NC(=O)COC(=O)c2ccccc2SCC(=O)N2CCCC2)cc1	.	.	.	.	.	.
COc1ccc(OC)c(/C=C/C(=O)Nc2ccc3c(c2)CCC3)c1	.	.	49.4	.	.	.
O=C(OCC(=O)N1CCCCC1)c1c[nH]c2ccccc12	.	.	.	68	.	.
Cc1ccc(C(=O)CCNc2ccccc2)o1	.	.	33	.	/	.
CCOc1ccc(C2=NC(c3ccc(OC)cc3)=Nc3ccc(Cl)cc3N2)cc1	/	.	/	.	/	/
O=C(Nc1cccc(Cl)c1)c1ccc(NCCCN2CCOCC2)c([N+](=O)[O-])c1	.	.	.	.	.	.
S=C(NCC1(c2ccccc2)CCCC1)Nc1ccccc1	.	.	.	.	.	.
CCc1cccc(CC)c1NC(=O)CO/N=C(\C)c1cccs1	.	.	.	.	.	.
Oc1cccc(CN2CCCCC2)c1	.	.	56	.	.	.
SMILES	D2 ag-1	D2 ag-2	D2 antag	D2 PAM-1	B2AR arrestin	D2 PAM-2
COc1ccccc1-c1c(C(F)(F)F)oc2c(CN3CCCCC3C)c(O)ccc2c1=O (stereo not drawn)	/	.	/	.	/	/
Cc1nc2ccc(-c3nc4ccccc4o3)cc2[nH]1	.	.	.	.	.	.
O=C(CCC(=O)N1CCOc2ccccc21)NCCc1ccccc1	.	.	.	.	.	.
CC(C)C(NS(=O)(=O)c1ccc2c(c1)OCCO2)C(=O)NCCc1ccccn1 (stereo not drawn)	.	.	.	.	.	.
CCOC(=O)C(CC(=O)O)NCc1ccco1 (stereo not drawn)	.	.	.	.	.	.
CCOC(=O)C1(CC2CCCCO2)CCN(C(=O)Nc2ccc(C(=O)OC)cc2)CC1 (stereo not drawn)	.	.	31.9	.	.	.
CCOc1ccc(OCC(=O)OCc2cc(=O)n3cc(Br)ccc3n2)cc1	.	.	.	.	.	.
CCSc1nnc2c(n1)OC(c1ccc(C)s1)Nc1ccccc1-2 (stereo not drawn)	/	.	/	.	/	/
CN(C)c1ccc(N2CC(C)(C)C2=O)cc1	.	.	.	.	.	.
CCOCCc1nn2c(=O)cc(COC(=O)c3ccccc3NC(=O)CC(C)C)nc2s1	/	.	/	.	/	/
CC(=O)Nc1ccc(S(=O)(=O)N(C2=NCC(C)S2)c2ccccc2)cc1 (stereo not drawn)	.	.	51	.	.	.
O=S(=O)(c1ccc(SCCO)nc1)N1CCCC1	.	.	.	48.9	.	.
O=C(OCCN1C(=O)c2ccccc2C1=O)C1CC(O)CN1S(=O)(=O)c1ccc(Cl)cc1 (stereo not drawn)	.	.	.	.	.	.
Cc1cc(C)nc(SCC(=O)c2ccc([N+](=O)[O-])cc2)n1	.	.	.	.	.	76
COC(=O)c1cc2sc(C)cc2n1Cc1cccc(OC)c1	/	.	/	.	/	/
O=C(Cn1c(=O)n(-c2cccc(C(F)(F)F)c2)c(=O)c2sccc21)NCC1CCCO1 (stereo not drawn)	.	.	.	.	.	.
Fc1cccc(Cl)c1CNCCSc1nnnn1-c1ccccc1	/	.	/	.	/	/
CC(C)(C)C(=O)N1CCc2cc(-c3csc(N)n3)ccc21	.	.	.	33.4	.	.
CCN1CCN(C2=CC3=CC(=C(C#N)C#N)CCC3CC2)CC1 (stereo not drawn)	.	142	79	.	.	.
COc1ccc(-n2c(=S)[nH]c3c(sc(=S)n3-c3ccccc3)c2=O)c(OC)c1	.	.	.	37.0	.	.
COc1ccccc1CNC(=O)CN1CCN(S(=O)(=O)c2cccs2)CC1	.	.	.	.	.	.
COC(=O)[C@H](CCSC)NC(=O)N1CCC(C)CC1	.	.	.	.	.	.
COC(=O)c1[nH]c2cccc(OC)c2c1NC(=O)CCN1CCN(c2cccc(Cl)c2)CC1	/	.	38	.	.	/
COc1ccccc1C(=O)Nc1ccnn1C1CCN(C(=O)c2ccoc2C)CC1	.	.	.	.	.	.
COc1ccccc1N1CCN(C(=O)CSc2nc3ccccc3o2)CC1	.	.	.	.	.	.
CCOC(=O)COc1ccc2c(C)cc(=O)oc2c1C(=O)c1ccccc1	.	.	.	.	.	.
Cc1ccc(NC(=O)c2ccc3c(c2)C(=O)N(CC2CCCO2)C3=O)cc1C (stereo not drawn)	.	.	.	.	7.1µM	.
Cc1ccc(/C=N\NC(=O)c2ccc3c(c2)OCO3)o1	.	.	32	.	.	.
